Drawing on PMC7862700, “An all-to-all approach to the identification of sequence-specific readers for epigenetic DNA modifications on cytosine”, this text covers binding signal for eight sequences.

Assay in all cases: DAPPL (digital affinity profiling via proximity ligation, sequencing); 10 mM Tris-HCl pH 7.5, 50 mM NaCl, 1 mM DTT, 4% glycerol, room temperature, 30 min; GST-TFs on glutathione beads, 16-mer random dsDNA library, 0.1% formaldehyde crosslink after washing; high values mean tight binding
Common to all, as to conditions: protein: recombinant; tags: N-terminal GST; dsDNA, one strand shown

Test [1] concerns the target T1, FLI1 (Homo sapiens, UniProt Q01543 1-452).
T1 sequence: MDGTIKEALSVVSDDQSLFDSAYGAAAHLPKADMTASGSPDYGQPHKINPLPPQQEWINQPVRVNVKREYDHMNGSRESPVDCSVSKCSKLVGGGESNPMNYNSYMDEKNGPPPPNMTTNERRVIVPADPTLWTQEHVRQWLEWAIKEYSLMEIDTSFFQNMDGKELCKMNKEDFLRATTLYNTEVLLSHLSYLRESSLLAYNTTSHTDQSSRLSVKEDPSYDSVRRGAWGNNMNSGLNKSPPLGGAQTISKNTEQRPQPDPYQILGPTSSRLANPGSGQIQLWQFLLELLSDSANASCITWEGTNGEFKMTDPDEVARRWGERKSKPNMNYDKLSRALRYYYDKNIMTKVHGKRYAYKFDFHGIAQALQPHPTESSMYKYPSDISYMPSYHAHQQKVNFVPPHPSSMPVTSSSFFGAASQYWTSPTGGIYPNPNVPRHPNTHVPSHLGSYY
A digest of the protocol:
(§1)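 Pools of DNA-barcoded human transcription factors, expressed in yeast as GST fusions on glutathione beads and combined with a tag-only sample, were incubated with 200 nmole of a 16-mer random double-stranded DNA library. Incubation took 30 min at room temperature in Tris/NaCl/DTT/glycerol buffer and was followed by washing, 0.1% formaldehyde crosslinking, proximity ligation (BsaI/T4 ligase, 1 h, 37 °C), PCR amplification and sequencing on an Illumina NextSeq500. Binding signal is the ratio of a hexamer's read frequency for a factor to its frequency for the tag-only sample.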

Test [2] deals with T2, ELK1 (Homo sapiens, UniProt P19419 1-428).
T2 sequence: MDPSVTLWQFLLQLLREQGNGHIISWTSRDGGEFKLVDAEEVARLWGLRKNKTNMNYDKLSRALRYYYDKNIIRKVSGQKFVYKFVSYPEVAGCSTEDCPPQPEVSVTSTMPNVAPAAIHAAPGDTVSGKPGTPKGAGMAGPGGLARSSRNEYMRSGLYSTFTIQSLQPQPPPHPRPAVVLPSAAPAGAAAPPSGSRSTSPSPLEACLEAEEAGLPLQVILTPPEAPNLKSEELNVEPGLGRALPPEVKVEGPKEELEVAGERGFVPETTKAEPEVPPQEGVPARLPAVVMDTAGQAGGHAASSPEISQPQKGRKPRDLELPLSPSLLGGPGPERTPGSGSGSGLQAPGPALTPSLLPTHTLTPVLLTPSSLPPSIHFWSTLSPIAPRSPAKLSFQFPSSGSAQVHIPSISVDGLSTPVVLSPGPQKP
A digest of the protocol: as §1

The target of test [3] is T3, GABPA (Homo sapiens, UniProt Q06546 1-454).
T3 sequence: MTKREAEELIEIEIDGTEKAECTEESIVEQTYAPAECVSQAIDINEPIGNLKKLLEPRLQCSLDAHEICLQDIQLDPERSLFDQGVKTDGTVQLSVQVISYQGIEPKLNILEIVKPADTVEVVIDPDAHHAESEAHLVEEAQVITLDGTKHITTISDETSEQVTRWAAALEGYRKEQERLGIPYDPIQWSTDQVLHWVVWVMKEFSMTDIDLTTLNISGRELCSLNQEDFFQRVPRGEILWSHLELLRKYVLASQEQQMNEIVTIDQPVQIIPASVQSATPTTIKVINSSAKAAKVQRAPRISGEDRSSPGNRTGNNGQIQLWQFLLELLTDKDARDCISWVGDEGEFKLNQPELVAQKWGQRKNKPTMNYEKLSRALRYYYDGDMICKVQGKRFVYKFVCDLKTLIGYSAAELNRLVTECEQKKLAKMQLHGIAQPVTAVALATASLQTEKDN
A digest of the protocol:
as §1

Test [4] has as its target T4, ERG (Homo sapiens, UniProt P11308 1-479).
T4 sequence: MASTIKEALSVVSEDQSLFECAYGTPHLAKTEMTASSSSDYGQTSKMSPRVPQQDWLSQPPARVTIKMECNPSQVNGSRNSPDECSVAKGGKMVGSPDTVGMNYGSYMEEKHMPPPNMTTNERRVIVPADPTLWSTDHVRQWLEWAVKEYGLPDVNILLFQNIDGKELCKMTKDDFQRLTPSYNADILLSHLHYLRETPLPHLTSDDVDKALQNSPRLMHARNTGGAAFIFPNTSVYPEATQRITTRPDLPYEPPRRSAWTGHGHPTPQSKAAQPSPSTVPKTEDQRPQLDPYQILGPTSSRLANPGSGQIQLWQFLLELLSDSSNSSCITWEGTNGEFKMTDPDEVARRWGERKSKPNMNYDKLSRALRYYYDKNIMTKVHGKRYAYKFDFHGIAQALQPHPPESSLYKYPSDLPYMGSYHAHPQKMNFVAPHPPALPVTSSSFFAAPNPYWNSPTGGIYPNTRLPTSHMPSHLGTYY
A digest of the protocol:
as §1

Test [5] deals with ELF1 (Homo sapiens, UniProt P32519 1-619). A digest of the protocol: as §1
ELF1, sequence (P32519 whole entry): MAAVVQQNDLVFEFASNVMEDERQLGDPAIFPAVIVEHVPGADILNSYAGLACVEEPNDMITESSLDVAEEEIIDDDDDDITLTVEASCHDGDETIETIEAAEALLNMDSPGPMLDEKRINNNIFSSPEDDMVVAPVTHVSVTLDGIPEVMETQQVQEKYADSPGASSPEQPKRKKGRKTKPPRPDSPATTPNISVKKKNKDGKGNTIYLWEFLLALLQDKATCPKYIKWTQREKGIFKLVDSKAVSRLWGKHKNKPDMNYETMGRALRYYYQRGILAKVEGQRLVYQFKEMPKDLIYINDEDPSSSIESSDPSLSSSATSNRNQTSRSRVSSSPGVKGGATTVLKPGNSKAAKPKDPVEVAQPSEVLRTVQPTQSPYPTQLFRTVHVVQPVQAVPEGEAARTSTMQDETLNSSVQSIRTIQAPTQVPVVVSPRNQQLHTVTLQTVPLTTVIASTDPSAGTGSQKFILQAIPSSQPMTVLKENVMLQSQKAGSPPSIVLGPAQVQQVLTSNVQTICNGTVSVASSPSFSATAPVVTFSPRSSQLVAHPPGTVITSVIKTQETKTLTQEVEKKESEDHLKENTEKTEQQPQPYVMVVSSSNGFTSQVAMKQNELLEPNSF
In test [6] the target is T5, EHF (Homo sapiens, UniProt Q9NZC4 1-300).
T5 sequence: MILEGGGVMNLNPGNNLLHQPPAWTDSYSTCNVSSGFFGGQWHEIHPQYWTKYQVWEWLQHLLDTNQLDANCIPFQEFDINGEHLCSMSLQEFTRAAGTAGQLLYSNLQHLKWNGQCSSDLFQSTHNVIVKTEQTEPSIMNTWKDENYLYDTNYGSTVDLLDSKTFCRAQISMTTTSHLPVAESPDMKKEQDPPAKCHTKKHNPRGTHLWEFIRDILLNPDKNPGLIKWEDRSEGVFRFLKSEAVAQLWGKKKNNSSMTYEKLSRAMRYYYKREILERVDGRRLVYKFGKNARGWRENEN
A digest of the protocol: as §1

The target of test [7] is SPI1 (Homo sapiens, UniProt P17947 1-270). A digest of the protocol: as §1
Test [8] has as its target SPIB (Homo sapiens, UniProt Q01892 1-262). A digest of the protocol: as §1
In test [9] the target is T6, ELK3 (Homo sapiens, UniProt P41970 1-407).
T6 sequence: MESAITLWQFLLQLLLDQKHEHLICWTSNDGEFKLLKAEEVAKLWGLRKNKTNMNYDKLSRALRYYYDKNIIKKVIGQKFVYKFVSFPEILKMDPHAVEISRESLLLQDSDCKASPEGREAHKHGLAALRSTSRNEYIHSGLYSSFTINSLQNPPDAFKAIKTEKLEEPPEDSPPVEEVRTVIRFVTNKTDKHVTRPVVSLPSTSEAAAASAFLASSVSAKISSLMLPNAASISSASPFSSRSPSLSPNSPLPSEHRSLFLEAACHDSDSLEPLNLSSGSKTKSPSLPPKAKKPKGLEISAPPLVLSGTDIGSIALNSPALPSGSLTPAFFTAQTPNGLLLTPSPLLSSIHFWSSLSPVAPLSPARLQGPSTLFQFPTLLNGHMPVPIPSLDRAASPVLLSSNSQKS
A digest of the protocol: as §1

SPIB, sequence (Q01892 whole entry): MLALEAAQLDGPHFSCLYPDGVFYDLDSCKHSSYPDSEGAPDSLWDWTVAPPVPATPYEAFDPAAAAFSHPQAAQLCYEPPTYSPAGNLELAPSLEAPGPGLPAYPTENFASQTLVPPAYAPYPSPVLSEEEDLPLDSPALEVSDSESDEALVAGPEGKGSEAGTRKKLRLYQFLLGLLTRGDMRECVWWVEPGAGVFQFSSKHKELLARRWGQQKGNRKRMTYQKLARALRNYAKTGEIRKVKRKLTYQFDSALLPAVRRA

Turning to TTTCGC, the binding signal in test [1] is 1.11 fold enrichment (6-mer frequency, TF over GST control); in [2] it was 1.12 fold enrichment (6-mer frequency, TF over GST control); in test [3], 1.06 fold enrichment (6-mer frequency, TF over GST control); in [4], 1.02 fold enrichment (6-mer frequency, TF over GST control); in [5], 1.13 fold enrichment (6-mer frequency, TF over GST control); in test [6], 1.2 fold enrichment (6-mer frequency, TF over GST control). The binding signal in test [7] was 1.13 fold enrichment (6-mer frequency, TF over GST control); in test [8] it was 1.2 fold enrichment (6-mer frequency, TF over GST control); in [9], 1.14 fold enrichment (6-mer frequency, TF over GST control).
Consider CTCAGA, for which the binding signal in [1] was 1.07 fold enrichment (6-mer frequency, TF over GST control); in [2], 1.12 fold enrichment (6-mer frequency, TF over GST control); in test [3] it was 1.13 fold enrichment (6-mer frequency, TF over GST control); in [4], 1.1 fold enrichment (6-mer frequency, TF over GST control); in test [5] it was 1.14 fold enrichment (6-mer frequency, TF over GST control); in test [6], 1.1 fold enrichment (6-mer frequency, TF over GST control). In addition, the binding signal in [7] is 1.04 fold enrichment (6-mer frequency, TF over GST control); in [8], 1.01 fold enrichment (6-mer frequency, TF over GST control); in test [9], 1.02 fold enrichment (6-mer frequency, TF over GST control).
As to CACTAT, the binding signal in [1] is 1.23 fold enrichment (6-mer frequency, TF over GST control); in test [2], 1.18 fold enrichment (6-mer frequency, TF over GST control); in [3], 1.31 fold enrichment (6-mer frequency, TF over GST control); in [4], 1.18 fold enrichment (6-mer frequency, TF over GST control); in test [5], 1.26 fold enrichment (6-mer frequency, TF over GST control); in [6], 1.16 fold enrichment (6-mer frequency, TF over GST control). The binding signal in test [7] is 1.25 fold enrichment (6-mer frequency, TF over GST control); in test [8], 1.17 fold enrichment (6-mer frequency, TF over GST control); in test [9], 1.24 fold enrichment (6-mer frequency, TF over GST control).
Regarding ATGGGT, the binding signal in [1] is 1.39 fold enrichment (6-mer frequency, TF over GST control); in test [2] it was 1.37 fold enrichment (6-mer frequency, TF over GST control); in [3] it was 1.28 fold enrichment (6-mer frequency, TF over GST control); in [4], 1.43 fold enrichment (6-mer frequency, TF over GST control); in test [5] it was 1.3 fold enrichment (6-mer frequency, TF over GST control); in test [6], 1.46 fold enrichment (6-mer frequency, TF over GST control). Moreover, the binding signal in [7] is 1.21 fold enrichment (6-mer frequency, TF over GST control); in [8], 1.29 fold enrichment (6-mer frequency, TF over GST control); in test [9] it was 1.44 fold enrichment (6-mer frequency, TF over GST control).
Consider CCTTAT, for which the binding signal in test [1] was 1.53 fold enrichment (6-mer frequency, TF over GST control); in [2] it was 1.34 fold enrichment (6-mer frequency, TF over GST control); in test [3] it was 1.48 fold enrichment (6-mer frequency, TF over GST control); in test [4] it was 1.45 fold enrichment (6-mer frequency, TF over GST control); in [5], 1.39 fold enrichment (6-mer frequency, TF over GST control); in [6], 1.57 fold enrichment (6-mer frequency, TF over GST control). Further, the binding signal was 1.6 fold enrichment (6-mer frequency, TF over GST control) in [7]; 1.49 fold enrichment (6-mer frequency, TF over GST control) in [8]; 1.28 fold enrichment (6-mer frequency, TF over GST control) in test [9].
As to CACACT, the binding signal was 1.18 fold enrichment (6-mer frequency, TF over GST control) in test [1]; 1.11 fold enrichment (6-mer frequency, TF over GST control) in test [2]; 1.17 fold enrichment (6-mer frequency, TF over GST control) in [3]; 1.18 fold enrichment (6-mer frequency, TF over GST control) in test [4]; 1.21 fold enrichment (6-mer frequency, TF over GST control) in test [5]; 1.2 fold enrichment (6-mer frequency, TF over GST control) in [6]. The binding signal was 1.16 fold enrichment (6-mer frequency, TF over GST control) in test [7]; 1.14 fold enrichment (6-mer frequency, TF over GST control) in [8]; 1.24 fold enrichment (6-mer frequency, TF over GST control) in test [9].
As to TCGTTC, the binding signal in test [1] was 1.17 fold enrichment (6-mer frequency, TF over GST control); in [2] it was 1.15 fold enrichment (6-mer frequency, TF over GST control); in test [3], 1.33 fold enrichment (6-mer frequency, TF over GST control); in [4], 1.27 fold enrichment (6-mer frequency, TF over GST control); in test [5], 1.15 fold enrichment (6-mer frequency, TF over GST control); in test [6], 1.23 fold enrichment (6-mer frequency, TF over GST control). In addition, the binding signal was 1.17 fold enrichment (6-mer frequency, TF over GST control) in test [7]; 1.23 fold enrichment (6-mer frequency, TF over GST control) in [8]; 1.23 fold enrichment (6-mer frequency, TF over GST control) in [9].
CCTGTA: the binding signal was 1.31 fold enrichment (6-mer frequency, TF over GST control) in [1]; 1.16 fold enrichment (6-mer frequency, TF over GST control) in test [2]; 1.12 fold enrichment (6-mer frequency, TF over GST control) in test [3]; 1.28 fold enrichment (6-mer frequency, TF over GST control) in test [4]; 1.14 fold enrichment (6-mer frequency, TF over GST control) in test [5]; 1.14 fold enrichment (6-mer frequency, TF over GST control) in test [6]. Moreover, the binding signal is 1.28 fold enrichment (6-mer frequency, TF over GST control) in [7]; 1.19 fold enrichment (6-mer frequency, TF over GST control) in test [8]; 1.28 fold enrichment (6-mer frequency, TF over GST control) in test [9].
